Assay results reported in PMC7862700, “An all-to-all approach to the identification of sequence-specific readers for epigenetic DNA modifications on cytosine”.

Key:
Test in all cases: DAPPL (digital affinity profiling via proximity ligation, sequencing); 10 mM Tris-HCl pH 7.5, 50 mM NaCl, 1 mM DTT, 4% glycerol, room temperature, 30 min; GST-TFs on glutathione beads, 16-mer random dsDNA library, 0.1% formaldehyde crosslink after washing; high values mean tight binding
FLI1 = target: T1, FLI1 (Homo sapiens, UniProt Q01543 1-452); settings: protein: recombinant; tags: N-terminal GST; dsDNA, one strand shown
T1 sequence: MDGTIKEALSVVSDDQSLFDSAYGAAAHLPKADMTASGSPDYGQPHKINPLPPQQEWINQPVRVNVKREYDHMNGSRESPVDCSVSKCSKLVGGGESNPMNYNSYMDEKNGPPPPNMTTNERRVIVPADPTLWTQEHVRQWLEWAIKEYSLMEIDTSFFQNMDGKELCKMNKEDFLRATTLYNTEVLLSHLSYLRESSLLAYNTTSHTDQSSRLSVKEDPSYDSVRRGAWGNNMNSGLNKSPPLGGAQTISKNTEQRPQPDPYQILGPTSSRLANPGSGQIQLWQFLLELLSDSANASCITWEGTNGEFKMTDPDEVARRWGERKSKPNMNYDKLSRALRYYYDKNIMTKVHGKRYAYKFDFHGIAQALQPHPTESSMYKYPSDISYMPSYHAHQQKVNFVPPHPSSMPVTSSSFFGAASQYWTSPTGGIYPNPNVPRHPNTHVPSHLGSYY
Summary of the method: (§1)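 The binding signal reported is, for every hexamer, its read frequency for a factor over its read frequency for the tag-only sample. Reads came from pools of yeast-expressed, GST-fused human transcription factors on glutathione beads, barcoded with DNA and mixed with that sample, which were incubated with 200 nmole of a random double-stranded 16-mer DNA library in Tris/NaCl/DTT/glycerol buffer at room temperature for 30 min. After washing, the pools were crosslinked with 0.1% formaldehyde, proximity-ligated with BsaI/T4 ligase for 1 h at 37 °C, PCR-amplified and sequenced on an Illumina NextSeq500.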

ELK1 = target: T2, ELK1 (Homo sapiens, UniProt P19419 1-428); settings: protein: recombinant; tags: N-terminal GST; dsDNA, one strand shown
T2 sequence: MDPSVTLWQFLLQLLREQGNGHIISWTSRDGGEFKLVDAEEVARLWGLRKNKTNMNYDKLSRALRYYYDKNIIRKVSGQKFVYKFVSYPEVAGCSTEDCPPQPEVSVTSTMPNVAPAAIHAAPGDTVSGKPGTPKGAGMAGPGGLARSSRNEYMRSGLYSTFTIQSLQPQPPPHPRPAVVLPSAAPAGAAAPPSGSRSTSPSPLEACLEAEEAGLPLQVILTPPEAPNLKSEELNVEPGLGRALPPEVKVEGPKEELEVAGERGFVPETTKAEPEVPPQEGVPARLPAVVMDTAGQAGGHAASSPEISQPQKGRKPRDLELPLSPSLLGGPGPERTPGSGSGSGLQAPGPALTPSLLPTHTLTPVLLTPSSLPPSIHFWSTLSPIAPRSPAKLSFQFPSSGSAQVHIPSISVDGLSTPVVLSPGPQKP
Summary of the method: as §1

GABPA = target: T3, GABPA (Homo sapiens, UniProt Q06546 1-454); settings: protein: recombinant; tags: N-terminal GST; dsDNA, one strand shown
T3 sequence: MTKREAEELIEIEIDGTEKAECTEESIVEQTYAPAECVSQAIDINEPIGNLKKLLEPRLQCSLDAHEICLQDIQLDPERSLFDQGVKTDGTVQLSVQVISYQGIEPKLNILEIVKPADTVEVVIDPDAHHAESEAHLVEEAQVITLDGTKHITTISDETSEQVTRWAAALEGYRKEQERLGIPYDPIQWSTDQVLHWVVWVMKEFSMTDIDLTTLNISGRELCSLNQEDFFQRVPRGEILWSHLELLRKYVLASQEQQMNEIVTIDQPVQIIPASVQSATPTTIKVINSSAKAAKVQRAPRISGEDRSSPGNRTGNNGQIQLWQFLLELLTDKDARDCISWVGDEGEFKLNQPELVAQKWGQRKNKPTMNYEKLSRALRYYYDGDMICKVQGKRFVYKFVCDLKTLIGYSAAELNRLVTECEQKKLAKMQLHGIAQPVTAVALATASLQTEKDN
Summary of the method: as §1

ERG = target: T4, ERG (Homo sapiens, UniProt P11308 1-479); settings: protein: recombinant; tags: N-terminal GST; dsDNA, one strand shown
T4 sequence: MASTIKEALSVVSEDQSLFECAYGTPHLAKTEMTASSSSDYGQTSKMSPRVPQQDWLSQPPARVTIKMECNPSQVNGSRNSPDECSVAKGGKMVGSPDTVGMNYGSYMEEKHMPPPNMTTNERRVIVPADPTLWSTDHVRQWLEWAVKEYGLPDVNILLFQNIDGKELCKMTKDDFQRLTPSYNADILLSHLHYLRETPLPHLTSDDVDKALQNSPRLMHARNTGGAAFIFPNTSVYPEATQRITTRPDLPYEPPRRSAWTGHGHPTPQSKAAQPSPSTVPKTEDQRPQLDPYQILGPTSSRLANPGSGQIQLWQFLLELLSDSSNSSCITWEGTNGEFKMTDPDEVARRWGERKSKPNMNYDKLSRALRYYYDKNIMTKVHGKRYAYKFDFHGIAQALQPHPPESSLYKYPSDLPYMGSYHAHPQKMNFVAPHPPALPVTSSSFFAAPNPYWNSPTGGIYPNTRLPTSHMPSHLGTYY
Summary of the method: as §1

ELF1 = ELF1 (Homo sapiens, UniProt P32519 1-619); settings: protein: recombinant; tags: N-terminal GST; dsDNA, one strand shown
Summary of the method: as §1

EHF = target: T5, EHF (Homo sapiens, UniProt Q9NZC4 1-300); settings: protein: recombinant; tags: N-terminal GST; dsDNA, one strand shown
T5 sequence: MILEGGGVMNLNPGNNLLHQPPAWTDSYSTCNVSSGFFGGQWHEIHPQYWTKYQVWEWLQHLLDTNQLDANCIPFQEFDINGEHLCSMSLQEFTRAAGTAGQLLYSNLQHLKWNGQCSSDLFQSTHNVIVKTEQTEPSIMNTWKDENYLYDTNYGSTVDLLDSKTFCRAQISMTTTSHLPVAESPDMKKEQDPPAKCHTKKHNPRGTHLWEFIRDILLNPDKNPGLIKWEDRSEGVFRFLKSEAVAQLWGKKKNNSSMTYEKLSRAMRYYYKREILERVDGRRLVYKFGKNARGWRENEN
Summary of the method: as §1

SPI1 = SPI1 (Homo sapiens, UniProt P17947 1-270); settings: protein: recombinant; tags: N-terminal GST; dsDNA, one strand shown
Summary of the method: as §1

SPIB = SPIB (Homo sapiens, UniProt Q01892 1-262); settings: protein: recombinant; tags: N-terminal GST; dsDNA, one strand shown
Summary of the method: as §1

ELK3 = target: T6, ELK3 (Homo sapiens, UniProt P41970 1-407); settings: protein: recombinant; tags: N-terminal GST; dsDNA, one strand shown
T6 sequence: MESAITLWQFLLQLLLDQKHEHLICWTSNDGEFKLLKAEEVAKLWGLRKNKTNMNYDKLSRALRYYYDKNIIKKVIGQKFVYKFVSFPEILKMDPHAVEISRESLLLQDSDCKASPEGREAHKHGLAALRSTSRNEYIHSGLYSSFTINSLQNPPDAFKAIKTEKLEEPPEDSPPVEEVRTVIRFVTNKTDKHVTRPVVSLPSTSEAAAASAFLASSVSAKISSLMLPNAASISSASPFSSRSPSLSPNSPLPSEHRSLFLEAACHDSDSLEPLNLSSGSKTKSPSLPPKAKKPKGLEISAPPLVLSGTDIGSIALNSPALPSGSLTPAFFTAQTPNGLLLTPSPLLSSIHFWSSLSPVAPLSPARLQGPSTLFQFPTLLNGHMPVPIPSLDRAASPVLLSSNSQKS
Summary of the method: as §1

FEV = target: T7, FEV (Homo sapiens, UniProt Q99581 1-238); settings: protein: recombinant; tags: N-terminal GST; dsDNA, one strand shown
T7 sequence: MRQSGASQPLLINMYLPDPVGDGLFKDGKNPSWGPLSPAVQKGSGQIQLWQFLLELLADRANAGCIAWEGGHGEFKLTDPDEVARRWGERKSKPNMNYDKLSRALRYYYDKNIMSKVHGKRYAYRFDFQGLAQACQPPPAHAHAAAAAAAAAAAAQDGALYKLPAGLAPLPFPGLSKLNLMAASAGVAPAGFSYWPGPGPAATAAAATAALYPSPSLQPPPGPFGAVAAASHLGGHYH
Summary of the method: as §1

ETV5 = ETV5 (Homo sapiens, UniProt P41161 1-510); settings: protein: recombinant; tags: N-terminal GST; dsDNA, one strand shown
Summary of the method: as §1

HSF1 = HSF1 (Homo sapiens, UniProt Q00613 1-529); settings: protein: recombinant; tags: N-terminal GST; chain copies: 3; dsDNA, one strand shown
Summary of the method: as §1

SPIC = target: T8, SPIC (Homo sapiens, UniProt Q8N5J4 1-248); settings: protein: recombinant; tags: N-terminal GST; dsDNA, one strand shown
T8 sequence: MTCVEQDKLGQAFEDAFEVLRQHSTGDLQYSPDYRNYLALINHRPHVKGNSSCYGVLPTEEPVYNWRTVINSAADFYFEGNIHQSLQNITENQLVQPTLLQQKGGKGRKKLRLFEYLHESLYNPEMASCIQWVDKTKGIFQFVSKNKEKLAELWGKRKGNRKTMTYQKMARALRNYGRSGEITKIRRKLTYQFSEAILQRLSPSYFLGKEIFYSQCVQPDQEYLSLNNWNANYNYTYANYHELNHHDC
Summary of the method: as §1

ELF4 = ELF4 (Homo sapiens, UniProt Q99607 1-663); settings: protein: recombinant; tags: N-terminal GST; dsDNA, one strand shown
Summary of the method: as §1

ELK4 = target: T9, ELK4 (Homo sapiens, UniProt P28324-2 1-405); settings: protein: recombinant; tags: N-terminal GST; dsDNA, one strand shown
T9 sequence: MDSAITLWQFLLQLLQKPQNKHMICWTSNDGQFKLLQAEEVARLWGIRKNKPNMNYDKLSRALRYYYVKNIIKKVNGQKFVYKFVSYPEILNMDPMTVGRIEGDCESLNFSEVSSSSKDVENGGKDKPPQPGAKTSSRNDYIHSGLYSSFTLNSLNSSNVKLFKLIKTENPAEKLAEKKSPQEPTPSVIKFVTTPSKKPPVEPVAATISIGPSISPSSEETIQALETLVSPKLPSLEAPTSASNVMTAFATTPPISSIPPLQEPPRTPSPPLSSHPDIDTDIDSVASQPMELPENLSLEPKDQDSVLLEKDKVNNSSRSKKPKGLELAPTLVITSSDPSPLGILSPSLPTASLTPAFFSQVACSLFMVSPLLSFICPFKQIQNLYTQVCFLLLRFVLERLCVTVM
Summary of the method: as §1

ETV2 = target: T10, ETV2 (Homo sapiens, UniProt O00321 1-342); settings: protein: recombinant; tags: N-terminal GST; dsDNA, one strand shown
T10 sequence: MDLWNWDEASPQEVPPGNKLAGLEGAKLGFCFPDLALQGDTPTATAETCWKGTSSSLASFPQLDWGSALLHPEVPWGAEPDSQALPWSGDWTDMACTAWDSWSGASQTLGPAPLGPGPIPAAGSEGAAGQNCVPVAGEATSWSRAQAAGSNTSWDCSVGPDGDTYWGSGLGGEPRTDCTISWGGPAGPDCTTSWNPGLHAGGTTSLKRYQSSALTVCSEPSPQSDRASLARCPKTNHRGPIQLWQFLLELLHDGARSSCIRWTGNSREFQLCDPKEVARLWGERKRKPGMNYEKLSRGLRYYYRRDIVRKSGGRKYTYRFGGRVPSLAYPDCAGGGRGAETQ
Summary of the method: as §1

ELF3 = target: T11, ELF3 (Homo sapiens, UniProt P78545 1-371); settings: protein: recombinant; tags: N-terminal GST; dsDNA, one strand shown
T11 sequence: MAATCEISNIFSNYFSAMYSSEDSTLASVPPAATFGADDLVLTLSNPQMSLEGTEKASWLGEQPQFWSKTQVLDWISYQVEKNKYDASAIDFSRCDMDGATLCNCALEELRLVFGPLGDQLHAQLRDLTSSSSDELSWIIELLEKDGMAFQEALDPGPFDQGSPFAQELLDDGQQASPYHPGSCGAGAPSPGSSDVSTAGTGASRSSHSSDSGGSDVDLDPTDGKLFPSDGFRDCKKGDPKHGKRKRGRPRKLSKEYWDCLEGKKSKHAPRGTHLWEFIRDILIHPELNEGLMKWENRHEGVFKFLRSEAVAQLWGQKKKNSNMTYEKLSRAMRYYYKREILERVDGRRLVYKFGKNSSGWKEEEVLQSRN
Summary of the method: as §1

CRX = CRX (Homo sapiens, UniProt O43186 1-299); settings: protein: recombinant; tags: N-terminal GST; dsDNA, one strand shown
Summary of the method: as §1

ETV1 = ETV1 (Homo sapiens, UniProt P50549 1-477); settings: protein: recombinant; tags: N-terminal GST; dsDNA, one strand shown
Summary of the method: as §1

SPIB, sequence (Q01892 whole entry): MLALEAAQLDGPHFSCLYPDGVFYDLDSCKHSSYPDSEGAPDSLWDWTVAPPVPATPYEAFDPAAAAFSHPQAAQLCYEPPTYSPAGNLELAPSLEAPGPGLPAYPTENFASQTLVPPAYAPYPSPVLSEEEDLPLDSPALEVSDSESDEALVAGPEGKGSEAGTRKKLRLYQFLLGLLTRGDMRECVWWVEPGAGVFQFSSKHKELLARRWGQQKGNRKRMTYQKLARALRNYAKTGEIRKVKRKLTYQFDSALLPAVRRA
ETV5, sequence (P41161 whole entry): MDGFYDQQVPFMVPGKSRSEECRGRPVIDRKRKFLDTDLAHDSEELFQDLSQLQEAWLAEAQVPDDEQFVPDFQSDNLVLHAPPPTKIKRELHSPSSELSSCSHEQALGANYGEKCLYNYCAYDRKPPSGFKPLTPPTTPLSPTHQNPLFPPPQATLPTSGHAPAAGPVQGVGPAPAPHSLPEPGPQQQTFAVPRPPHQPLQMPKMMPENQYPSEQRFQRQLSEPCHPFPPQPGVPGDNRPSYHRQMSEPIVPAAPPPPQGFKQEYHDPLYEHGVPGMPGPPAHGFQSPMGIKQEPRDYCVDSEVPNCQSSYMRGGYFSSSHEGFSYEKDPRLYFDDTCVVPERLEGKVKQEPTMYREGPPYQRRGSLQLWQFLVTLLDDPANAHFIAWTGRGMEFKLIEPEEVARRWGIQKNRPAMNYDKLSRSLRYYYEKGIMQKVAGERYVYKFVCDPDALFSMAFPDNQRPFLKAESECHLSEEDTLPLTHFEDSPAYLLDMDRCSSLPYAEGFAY
ETV1, sequence (P50549 whole entry): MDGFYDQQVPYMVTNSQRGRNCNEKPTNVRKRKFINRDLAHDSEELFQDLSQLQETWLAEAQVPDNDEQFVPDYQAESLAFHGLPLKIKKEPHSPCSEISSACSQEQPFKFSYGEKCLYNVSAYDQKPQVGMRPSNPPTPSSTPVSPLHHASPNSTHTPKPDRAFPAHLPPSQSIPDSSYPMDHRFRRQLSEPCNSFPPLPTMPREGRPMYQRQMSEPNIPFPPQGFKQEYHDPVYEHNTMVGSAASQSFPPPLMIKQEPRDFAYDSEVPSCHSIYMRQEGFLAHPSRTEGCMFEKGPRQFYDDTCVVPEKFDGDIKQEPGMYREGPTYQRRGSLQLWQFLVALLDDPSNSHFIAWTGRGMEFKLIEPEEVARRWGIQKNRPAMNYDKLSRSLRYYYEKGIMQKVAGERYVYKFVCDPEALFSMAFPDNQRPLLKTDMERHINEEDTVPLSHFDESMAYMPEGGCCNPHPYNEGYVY
CRX, sequence (O43186 whole entry): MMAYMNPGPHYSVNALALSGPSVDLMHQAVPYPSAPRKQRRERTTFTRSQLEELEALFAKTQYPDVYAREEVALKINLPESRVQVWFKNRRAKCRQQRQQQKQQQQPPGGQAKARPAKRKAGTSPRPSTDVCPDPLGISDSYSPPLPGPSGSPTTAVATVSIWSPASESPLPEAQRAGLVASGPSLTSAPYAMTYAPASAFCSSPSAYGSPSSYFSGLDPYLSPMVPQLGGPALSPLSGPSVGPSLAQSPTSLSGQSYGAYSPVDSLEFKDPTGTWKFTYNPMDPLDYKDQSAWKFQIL
ELF1, sequence (P32519 whole entry): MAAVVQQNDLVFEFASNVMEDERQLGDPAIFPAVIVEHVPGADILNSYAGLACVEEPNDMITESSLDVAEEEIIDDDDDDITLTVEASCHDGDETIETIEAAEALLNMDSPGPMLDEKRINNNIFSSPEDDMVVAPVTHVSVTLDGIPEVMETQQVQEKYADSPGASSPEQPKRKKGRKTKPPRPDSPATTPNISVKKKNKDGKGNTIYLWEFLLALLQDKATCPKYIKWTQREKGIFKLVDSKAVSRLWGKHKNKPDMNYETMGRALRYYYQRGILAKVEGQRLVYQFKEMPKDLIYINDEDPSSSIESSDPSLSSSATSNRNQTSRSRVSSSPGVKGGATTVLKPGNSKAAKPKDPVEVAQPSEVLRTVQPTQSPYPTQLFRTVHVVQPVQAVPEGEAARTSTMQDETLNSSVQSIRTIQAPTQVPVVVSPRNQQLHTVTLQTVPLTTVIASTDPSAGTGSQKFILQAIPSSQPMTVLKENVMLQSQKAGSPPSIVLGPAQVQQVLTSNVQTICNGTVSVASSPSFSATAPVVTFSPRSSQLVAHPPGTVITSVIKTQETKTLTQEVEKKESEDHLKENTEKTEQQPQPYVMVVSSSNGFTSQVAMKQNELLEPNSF
ELF4, sequence (Q99607 whole entry): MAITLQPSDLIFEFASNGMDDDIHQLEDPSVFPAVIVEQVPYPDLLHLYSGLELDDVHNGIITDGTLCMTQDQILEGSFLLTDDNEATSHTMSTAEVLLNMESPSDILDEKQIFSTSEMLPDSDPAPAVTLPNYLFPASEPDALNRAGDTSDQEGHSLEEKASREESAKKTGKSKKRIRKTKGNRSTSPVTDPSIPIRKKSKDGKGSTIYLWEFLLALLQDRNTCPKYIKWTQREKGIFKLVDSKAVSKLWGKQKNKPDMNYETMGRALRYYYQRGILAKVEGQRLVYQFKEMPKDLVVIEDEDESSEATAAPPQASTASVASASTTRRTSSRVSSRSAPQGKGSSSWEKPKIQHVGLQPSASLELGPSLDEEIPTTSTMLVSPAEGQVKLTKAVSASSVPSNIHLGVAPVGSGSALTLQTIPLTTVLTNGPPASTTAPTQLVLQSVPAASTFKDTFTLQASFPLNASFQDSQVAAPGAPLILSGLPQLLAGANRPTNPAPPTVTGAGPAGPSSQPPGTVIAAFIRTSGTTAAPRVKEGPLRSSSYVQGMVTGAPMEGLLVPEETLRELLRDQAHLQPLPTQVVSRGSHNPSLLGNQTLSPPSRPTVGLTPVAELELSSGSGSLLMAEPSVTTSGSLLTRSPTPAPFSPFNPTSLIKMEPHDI
HSF1, sequence (Q00613 whole entry): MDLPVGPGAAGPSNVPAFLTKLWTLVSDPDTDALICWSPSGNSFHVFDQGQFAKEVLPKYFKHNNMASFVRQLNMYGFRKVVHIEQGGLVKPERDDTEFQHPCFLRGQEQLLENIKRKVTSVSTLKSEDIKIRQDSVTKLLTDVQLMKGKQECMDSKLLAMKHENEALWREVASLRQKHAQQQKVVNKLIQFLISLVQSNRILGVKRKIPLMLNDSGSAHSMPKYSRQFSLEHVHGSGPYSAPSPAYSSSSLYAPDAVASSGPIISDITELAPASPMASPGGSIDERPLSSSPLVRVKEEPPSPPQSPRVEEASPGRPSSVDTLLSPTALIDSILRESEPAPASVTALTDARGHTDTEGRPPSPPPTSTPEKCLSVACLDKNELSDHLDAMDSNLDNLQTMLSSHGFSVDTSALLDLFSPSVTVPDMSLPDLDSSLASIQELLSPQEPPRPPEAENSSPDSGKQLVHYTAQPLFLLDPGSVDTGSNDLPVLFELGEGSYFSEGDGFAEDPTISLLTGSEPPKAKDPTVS

TGGTAT
binding signal (FLI1): 1.41 fold enrichment (6-mer frequency, TF over GST control) | binding signal (ELK1): 1.45 fold enrichment (6-mer frequency, TF over GST control) | binding signal (GABPA): 1.29 fold enrichment (6-mer frequency, TF over GST control) | binding signal (ERG): 1.31 fold enrichment (6-mer frequency, TF over GST control) | binding signal (ELF1): 1.39 fold enrichment (6-mer frequency, TF over GST control) | binding signal (EHF): 1.32 fold enrichment (6-mer frequency, TF over GST control) | binding signal (SPI1): 1.39 fold enrichment (6-mer frequency, TF over GST control) | binding signal (SPIB): 1.37 fold enrichment (6-mer frequency, TF over GST control) | binding signal (ELK3): 1.24 fold enrichment (6-mer frequency, TF over GST control) | binding signal (FEV): 1.26 fold enrichment (6-mer frequency, TF over GST control) | binding signal (ETV5): 1.37 fold enrichment (6-mer frequency, TF over GST control) | binding signal (HSF1): 1.35 fold enrichment (6-mer frequency, TF over GST control) | binding signal (SPIC): 1.39 fold enrichment (6-mer frequency, TF over GST control) | binding signal (ELF4): 1.42 fold enrichment (6-mer frequency, TF over GST control) | binding signal (ELK4): 1.47 fold enrichment (6-mer frequency, TF over GST control) | binding signal (ETV2): 1.33 fold enrichment (6-mer frequency, TF over GST control) | binding signal (ELF3): 1.45 fold enrichment (6-mer frequency, TF over GST control) | binding signal (CRX): 1.39 fold enrichment (6-mer frequency, TF over GST control) | binding signal (ETV1): 1.37 fold enrichment (6-mer frequency, TF over GST control)
